# Test system: Plasmodium berghei ANKA liver stage in HepG2-A16-CD81
# Assay: % inhibition of liver stage parasite viability (luciferase); higher = more inhibition
# Conditions: 5 µM; 48 h
# Protocol: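 Single-concentration screen of the MMV Pandemic Response Box. P. falciparum NF54 asexual blood stages: pLDH assay, 72 h at 37 °C, 2 and 20 µM, n=2. Stage IV/V gametocytes (NF54): luciferase reporter (NF54-Pfs16-GFP-Luc, 48 h), ATP bioluminescence (24 h) and PrestoBlue (48 h) at 1 and 5 µM, n=1. P. berghei liver stage (luciferase in HepG2-A16-CD81, 48 h post infection) at 5 µM, n=4. All normalised to DMSO and kill controls as % inhibition.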
row,Structure (SMILES),% inhibition of liver stage parasite viability [%]
1,COc1cc(C(C)(C)CCCC(C)C)cc(OC)c1OC,21
2,CCN1CCN(Cc2nc3ccc([N+](=O)[O-])cc3c(=O)n2-c2ccccc2F)CC1,14.3
3,C[N+]1(C)CCCC(OC(=O)C(O)(c2ccccc2)c2ccccc2)C1 (stereo not drawn),34
4,CCCCc1ccc(C(=O)O)nc1,19.3
5,CN1C(=O)C(c2ccccc2)C(=O)N(c2ccccc2)c2cc(C(F)(F)F)ccc21 (stereo not drawn),7.89
6,O=C(NC12CC3CC(CC(C3)C1)C2)c1cc2ccccc2[nH]1,11.7
7,COc1ccccc1CN[C@H]1C2CCN(CC2)[C@H]1C(c1ccccc1)c1ccccc1,17.8
8,C[C@H]1CC[C@]2(NC1)O[C@H]1C[C@H]3[C@@H]4CC[C@H]5C[C@@H](O)CC[C@]5(C)[C@H]4CC[C@]3(C)[C@H]1[C@@H]2C,32
9,Nc1c(C(=O)NCc2ccco2)c2nc3ccccc3nc2n1CCN1CCCCC1,28.4
10,COC(=O)Nc1nc2ccccc2[nH]1,30.8
11,C[C@@]1(O)[C@H](O)[C@@H](CO)O[C@H]1n1ccc2c(N)ncnc21,12.7
12,CC(C)Oc1cccc(NC(=O)c2ccccc2C(F)(F)F)c1,23.7
13,NC1(C(=O)O)CCP(=O)(O)CC1 (stereo not drawn),19.9
